Compound activity as filed in PubChem.
Hits are enriched below; roughly 7.5% of the tested compounds scored in any of these assays.
NPC1 prom act = NPC1 promoter activation; Huh7 NPC1 promoter luciferase reporter, 24 h; Potency, µM (series often up to 9.22 µM), inactives show at the top dose activation, most hits filed as activators; 2.4% of 320,000 active; note: % of control where 0% means no effect; nearly all actives have a fitted effect of over 60% in size
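Quantitative HTS used a cell-based reporter: Huh7 cells stably bearing the NPC1 promoter upstream of luciferase were treated with compounds for 24 h, and promoter activation was read as luminescence.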
FLuc modulator = firefly luciferase modulation, counter-screen for miR-21 project; purified FLuc, Km substrates, luminescence inhibition; Potency, µM (highest dose often 57.5 µM), inactives show top-dose activity change, negative = inhibition, most hits filed as inhibitors; 6.9% of 360,000 active;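 note: plate controls were vehicle for no effect and reference inhibitor for full effect; nearly all actives have a fitted effect of over 55% in size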
Target sequence (P08659 whole entry, looked up): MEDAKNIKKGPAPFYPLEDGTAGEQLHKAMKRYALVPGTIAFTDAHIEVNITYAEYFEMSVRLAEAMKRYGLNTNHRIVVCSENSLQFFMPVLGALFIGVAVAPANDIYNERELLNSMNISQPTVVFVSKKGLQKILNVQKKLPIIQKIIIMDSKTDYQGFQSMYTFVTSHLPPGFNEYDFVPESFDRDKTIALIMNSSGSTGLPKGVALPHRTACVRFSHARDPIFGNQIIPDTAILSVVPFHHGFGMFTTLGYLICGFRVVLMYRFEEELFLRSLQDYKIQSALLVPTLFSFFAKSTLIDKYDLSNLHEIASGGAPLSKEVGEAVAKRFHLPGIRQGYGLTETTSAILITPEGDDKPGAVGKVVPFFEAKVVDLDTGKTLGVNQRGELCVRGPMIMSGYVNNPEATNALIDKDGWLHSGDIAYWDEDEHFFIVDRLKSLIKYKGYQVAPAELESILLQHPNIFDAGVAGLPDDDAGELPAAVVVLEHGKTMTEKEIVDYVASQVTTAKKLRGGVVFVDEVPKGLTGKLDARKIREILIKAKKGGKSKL
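Purified P. pyralis luciferase, 10 nM final, with Km-level 10 uM D-luciferin and 10 uM ATP in 50 mM Tris acetate pH 7.5, 10 mM Mg acetate, 0.01% Tween-20, 0.05% BSA; 6-point qHTS titration about 60 µM downward; luminescence read.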
SMN2 splice enh = enhancers of SMN2 splice variant expression; HEK293 SMN2-luciferase splicing reporter, luminescence, 30-36 h; Potency, µM (top dose mostly 46.1 µM), without a hit: at the highest dose activity change, positive = activation, usual class: activators; 2.8% of 210,000 active; AID 1458; note: % of control where 0% means no effect; nearly all actives have a fitted effect of over 55% in size
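HEK293 cells carry an SMN2 minigene-luciferase reporter in which exon 7 inclusion puts luciferase in frame. Cells were seeded at 2000 cells/well, attached for 10-12 hours, then exposed to compounds for 30-36 hours at 37C before ONE-Glo luminescence.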
Rab9 promoter act = Rab9 promoter activation; Huh7 Rab9 promoter-luciferase reporter, luminescence, 24 h; Potency, µM (series often up to 9.22 µM), without a hit: top-dose activation, negative = inhibition, usual class: activators; 2.8% of 320,000 active; note: % of control where 0% means no effect; nearly all actives have a fitted effect of over 60% in size
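Huh7 reporter line, Rab9 promoter upstream of luciferase. Compound exposure 24 h at 37 °C in reduced-serum medium with 10% FBS. Read-out: luminescence.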
ELG1 genotoxic = inducers of genotoxicity in HEK293T ELG1-luciferase cells; HEK293T ELG1-luciferase reporter, luminescence, 16 h; Potency, µM (titrated, usually from 46 µM), for the others: at the highest dose activity change, positive = activation, most hits filed as activators; 1.3% of 330,000 active; AID 504466; note: % of control where 0% means no effect; nearly all actives have a fitted effect of over 60% in size
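Genotoxic stress is detected as increased luminescence from luciferase-tagged ELG1 in HEK293T cells, measured with ONE-Glo after a 16 hr treatment at 37 °C.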
An asterisk follows results filed as active; ! = repeats disagree; [ ] = remark or other dose. Calls come from the whole dose curve; as a rule, active = well fitted curve in the direction sought with a large enough effect; inconclusive = small, poorly fitted or top-dose-only effect, or another doubt; inactive = no such curve, though single readings can be large; an effect the other way counts as inactive or inconclusive. Potency is the fitted concentration of half-maximal effect.

For Cc1cc(O)c(C(=O)/C=C/c2ccc(Cl)cc2)c(=O)o1 the results were NPC1 prom act 20%, FLuc modulator 2.1µM*, Rab9 promoter act -3%[1.84 µM] and ELG1 genotoxic 2%.
COC(=O)c1ccc(Nc2nc(-c3ccc(C)cc3)nc3ccccc23)cc1 was read as FLuc modulator inconclusive and SMN2 splice enh 6%.
`CCOC(=O)c1[nH]c2cc3c(cc2c1NC(=O)CN1CCC(C)CC1)OCO3` gave NPC1 prom act 2%, FLuc modulator 1%, SMN2 splice enh -18%, Rab9 promoter act 1% and ELG1 genotoxic -2%.
Screening CN(Cc1cccnc1)C(=O)c1cc(COc2ccc3c(c2)CCCC3)on1 returned NPC1 prom act 1.3µM*, FLuc modulator 11µM*, Rab9 promoter act inconclusive and ELG1 genotoxic inconclusive.
For O=C(OCC(=O)N(C1CCCCC1)C1CCCCC1)c1ccccc1O the results were NPC1 prom act -1%, FLuc modulator 0%, Rab9 promoter act -2%[1.84 µM] and ELG1 genotoxic -11%.
CC(C)(C)c1ccc(C(=O)NCC(=O)OCC(=O)N2CCCC2)cc1 was read as NPC1 prom act -1%, FLuc modulator 15µM*, Rab9 promoter act -3% and ELG1 genotoxic 0%.
Cc1cc(NC(=O)COC(=O)c2ccc(C)c(C)c2)no1 was read as ELG1 genotoxic 2%.
`CC(C)c1ccc(NC(=O)NCc2ccccn2)cc1` gave NPC1 prom act inconclusive, FLuc modulator inconclusive, Rab9 promoter act 29% and ELG1 genotoxic inconclusive.
CN1N=C(c2ccc(F)c(F)c2)CSC1=NCc1ccccc1 was read as NPC1 prom act 1%, FLuc modulator -18%, SMN2 splice enh -8%, Rab9 promoter act 1% and ELG1 genotoxic 1%.
For COc1ccc(Nc2nc(N)c3ccccc3n2)c(OC)c1 the results were NPC1 prom act 3.5µM*, FLuc modulator 7.6µM*, Rab9 promoter act 4.5µM* and ELG1 genotoxic inconclusive.
CCN(CC)C(=O)Cn1c(=O)n(Cc2ccc(C(=O)NCc3ccc(C)cc3)cc2)c(=O)c2ccccc21 was read as FLuc modulator inconclusive and SMN2 splice enh 3%.
CCCc1nc(SCC(=O)N2CCc3ccccc32)c2c(C)c(C)sc2n1 was read as NPC1 prom act -7%, FLuc modulator 1%, SMN2 splice enh -7%, Rab9 promoter act -3% and ELG1 genotoxic 0%.
Nc1nc(CSc2ccccc2)nc(N2CCCCC2)n1 was read as NPC1 prom act inconclusive, FLuc modulator inconclusive, SMN2 splice enh 20µM*, Rab9 promoter act inconclusive and ELG1 genotoxic inconclusive.
Screening CC(C)c1nn2c(=O)cc(COC(=O)c3ccc4c(c3)OCO4)nc2s1 returned FLuc modulator -9%.
Screening CCN(CC)S(=O)(=O)c1nnc(NC(=O)COc2ccccc2F)s1 returned FLuc modulator 11µM*.
For Cc1c(C(=O)Nc2ccc3c(c2)OCCO3)sc2ncnc(N3CCCCC3C)c12 (configuration not stated) the results were NPC1 prom act -2%, FLuc modulator 11µM*, Rab9 promoter act -1% and ELG1 genotoxic -11%.
Screening C=CCOc1ccccc1/C=N/NC(=O)c1ccc(Cl)cc1Cl returned NPC1 prom act inconclusive, FLuc modulator 15µM*, SMN2 splice enh 2%, Rab9 promoter act inconclusive and ELG1 genotoxic 1%.
`COc1ccccc1/C=N/NC(=O)COCC(=O)N/N=C/c1ccccc1OC` gave NPC1 prom act -8%, FLuc modulator -17%, Rab9 promoter act -5% and ELG1 genotoxic 2%.
Screening c1cncc(CSc2ccc(-c3cccs3)nn2)c1 returned NPC1 prom act inconclusive, FLuc modulator 17µM*, SMN2 splice enh 15%, Rab9 promoter act 3.5µM* and ELG1 genotoxic 15%.
CCOC(=O)c1sc(NC(=S)NC(=O)CC(C)C)cc1C was read as NPC1 prom act 23%, FLuc modulator 19µM*, SMN2 splice enh -11%, Rab9 promoter act inconclusive and ELG1 genotoxic 4%.
